We go through 4 molecules from PubChem BioAssay (EPA / NIEHS).

Molecules are shown by their SMILES. Results filed as inconclusive are left out. Calls of active or inactive are those of the source. Rule for the calls, unless noted: active = hit-call score of the fitted dose curve at least 0.9, where 1 is the maximum; inactive = score below 0.9.

For experiment [1], the target named is Estrogen-related receptor gamma (Homo sapiens) (UniProt P62508). In words: ATG_ERRg_TRANS: Attagene TRANS-FACTORIAL HepG2 Assay for human Estrogen-Related Receptor gamma (ERRg) (AID 2282977; active = hit-call score of the fitted dose curve at least 0.9, where 1 is the maximum;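 note: hits increase reporter signal over DMSO so potencies reflect activators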). The note with it: HepG2 Attagene TRANS reporter, ERRg transactivation. In a few lines:
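Induction of reporter transcripts through a chimeric NR-Gal4 protein is quantified in transfected human HepG2 liver cells after 24 h chemical exposure, using RT-PCR with capillary electrophoresis detection and DMSO as baseline.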

Experiment [2] has as its target Oxysterols receptor LXR-alpha (Homo sapiens) (UniProt Q13133). The experiment is described as follows: ATG_LXRa_TRANS: Attagene TRANS-FACTORIAL HepG2 Assay for human Liver X Receptor alpha (LXRa) (AID 2282980; active = hit-call score of the fitted dose curve at least 0.9, where 1 is the maximum). The settings on record: HepG2 Attagene TRANS reporter, LXRa transactivation. In a few lines: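 HepG2 cells transiently transfected with GAL4-UAS reporter units for chimeric NR-Gal4 proteins, exposed to chemicals for 24 h. Reporter mRNA quantified by RT-PCR and capillary electrophoresis; gain of signal fitted relative to DMSO.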

Experiment [3] addresses Oxysterols receptor LXR-beta (Homo sapiens) (UniProt P55055). In words: ATG_LXRb_TRANS: Attagene TRANS-FACTORIAL HepG2 Assay for human Liver X Receptor beta (LXRb) (AID 2282981; active = hit-call score of the fitted dose curve at least 0.9, where 1 is the maximum). The note with it: HepG2 Attagene TRANS GAL4-LXRb reporter, mRNA. In a few lines: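 Multiplexed reporter assay, HepG2, 24 h dosing. Fluorescence of labelled RT-PCR products after capillary electrophoresis gives transcript level; positive fitting direction relative to DMSO.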

The target in experiment [4] is Hepatocyte nuclear factor 4-alpha (Homo sapiens) (UniProt P41235). The experiment is described as follows: ATG_HNF4a_TRANS: Attagene TRANS-FACTORIAL HepG2 Assay for human Hepatocyte Nuclear Factor 4 alpha (HNF4a) (AID 2282982; active = hit-call score of the fitted dose curve at least 0.9, where 1 is the maximum). The note with it: HepG2 HNF4a transactivation reporter, mRNA readout. In a few lines: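 Endpoint reflects transcriptional activation of a GAL4-UAS reporter by an HNF4a-GAL4 chimera in transfected HepG2 cells, 24 h post-dosing. Fluorescence from RT-PCR products separated by capillary electrophoresis; DMSO baseline.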
Hepatocyte nuclear factor 4-alpha (Homo sapiens), sequence (P41235 whole entry, looked up, the tested form may be a part): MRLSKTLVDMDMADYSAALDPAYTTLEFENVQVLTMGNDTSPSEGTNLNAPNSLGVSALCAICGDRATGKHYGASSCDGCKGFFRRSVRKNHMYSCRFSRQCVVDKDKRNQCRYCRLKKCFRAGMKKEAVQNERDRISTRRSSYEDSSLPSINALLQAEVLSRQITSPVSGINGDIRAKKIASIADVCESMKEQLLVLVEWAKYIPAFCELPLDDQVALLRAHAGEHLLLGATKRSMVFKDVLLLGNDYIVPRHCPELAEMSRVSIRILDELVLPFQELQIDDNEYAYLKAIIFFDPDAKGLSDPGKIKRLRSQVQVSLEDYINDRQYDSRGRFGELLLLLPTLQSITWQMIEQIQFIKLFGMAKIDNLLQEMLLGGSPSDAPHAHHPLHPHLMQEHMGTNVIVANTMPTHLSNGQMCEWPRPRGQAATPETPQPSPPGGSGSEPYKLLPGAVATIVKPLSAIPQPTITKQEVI

The nature of experiment [5]: ATG_M_06_TRANS: Attagene TRANS-FACTORIAL HepG2 Assay for M06 Transcription Factor (Internal Marker) (AID 2282983; active = hit-call score of the fitted dose curve at least 0.9, where 1 is the maximum). The settings on record: HepG2 Attagene TRANS M06 internal marker reporter. In a few lines:
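mRNA levels of a reporter transcript, quantified as FAM fluorescence on capillary electrophoresis, served as readout. HepG2 cells expressing exogenous GAL4-chimera reporter constructs were exposed for 24 h. Gain of signal over DMSO was evaluated.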

The nature of experiment [6]: ATG_M_32_TRANS: Attagene TRANS-FACTORIAL HepG2 Assay for M32 Transcription Factor (Internal Marker) (AID 2282984; active = hit-call score of the fitted dose curve at least 0.9, where 1 is the maximum;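 note: transcript level of a background control reporter unit measured by RT-PCR and capillary electrophoresis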). The settings on record: HepG2 Attagene TRANS M32 internal marker reporter. In a few lines: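 Internal-marker readout from a multiplexed transcription reporter panel. HepG2 cells were transfected with GAL4-UAS reporter units, treated 24 hours, and reporter transcript levels determined by fluorescence after RT-PCR and capillary separation.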

Experiment [7] has as its target Nuclear receptor subfamily 4 group A member 2 (Homo sapiens) (UniProt P43354). The experiment is described as follows: ATG_NURR1_TRANS: Attagene TRANS-FACTORIAL HepG2 Assay for human Nuclear Receptor Related Protein 1 (NURR1) (AID 2282985; active = hit-call score of the fitted dose curve at least 0.9, where 1 is the maximum). The settings on record: HepG2 Attagene TRANS reporter, mRNA readout. In a few lines: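 Endpoint: reporter mRNA increase relative to DMSO. HepG2 cells transfected with reporter units, treated 24 h; RNA processed by RT-PCR, labelling, HpaI digestion and capillary electrophoresis.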

Experiment [8] has as its target Transcriptional activator Myb (Homo sapiens) (UniProt P10242). In words: ATG_Myb_CIS: Attagene CIS-FACTORIAL HepG2 Assay for human Myeloblastosis (Myb) Proto-Oncogene Transcription Factor (AID 2282986). The note with it: HepG2 Attagene CIS-FACTORIAL Myb reporter transcription; actives raise or lower the signal. In a few lines:
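Multiplexed cis-reporter system in HepG2: transient transfection, 24 h treatment, mRNA readout by RT-PCR and capillary electrophoresis. Both increases and decreases are scored versus DMSO negative control.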

In experiment [9] the target is Nuclear respiratory factor 1 (Homo sapiens) (UniProt Q16656). In words: ATG_NRF1_CIS: Attagene CIS-FACTORIAL HepG2 Assay for human Nuclear Respiratory Factor 1 (NRF1) Orphan Gene (AID 2282987). The note with it: HepG2 NRF1 cis-element reporter, Attagene multiplex; actives raise or lower the signal. In a few lines: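 Endogenous factor activity was captured via cis-element-driven reporter transcripts in HepG2 cells. Following 24 h chemical treatment, transcripts were quantified by RT-PCR and capillary electrophoresis.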
Nuclear respiratory factor 1 (Homo sapiens), sequence (Q16656 whole entry, looked up): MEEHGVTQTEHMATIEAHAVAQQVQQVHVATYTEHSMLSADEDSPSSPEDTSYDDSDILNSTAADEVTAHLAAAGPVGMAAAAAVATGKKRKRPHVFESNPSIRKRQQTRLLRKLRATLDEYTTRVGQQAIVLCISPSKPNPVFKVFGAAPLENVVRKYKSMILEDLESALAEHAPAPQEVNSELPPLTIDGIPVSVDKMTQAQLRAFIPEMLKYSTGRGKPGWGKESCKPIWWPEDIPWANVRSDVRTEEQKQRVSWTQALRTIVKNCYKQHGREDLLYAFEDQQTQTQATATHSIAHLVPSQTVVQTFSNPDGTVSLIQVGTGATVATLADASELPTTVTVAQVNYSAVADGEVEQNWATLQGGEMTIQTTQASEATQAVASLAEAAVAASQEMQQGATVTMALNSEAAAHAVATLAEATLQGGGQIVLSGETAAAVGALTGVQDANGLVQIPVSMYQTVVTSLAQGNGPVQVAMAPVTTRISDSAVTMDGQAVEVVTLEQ

Experiment [10] has as its target Myc proto-oncogene protein (Homo sapiens) (UniProt P01106). In words: ATG_Myc_CIS: Attagene CIS-FACTORIAL HepG2 Assay for human Myelocytomatosis (Myc) Proto-Oncogene Transcription Factor (AID 2282990). The note with it: HepG2, Attagene cis-reporter transcription factor activity; actives raise or lower the signal. In a few lines: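 Transiently transfected HepG2 cells bearing cis-promoter reporter units for endogenous transcription factors; 24 h exposure. Reporter mRNA measured by RT-PCR, 6-FAM primer extension, HpaI cut and capillary electrophoresis; bidirectional fit relative to DMSO.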

Experiment [11] is described as follows: ATG_NF_kB_CIS: Attagene CIS-FACTORIAL HepG2 Assay for human Nuclear Factor Kappa B (NF-kB) (AID 2282991). The note with it: HepG2 Attagene cis-factorial NF-kB reporter mRNA; actives raise or lower the signal. In a few lines:
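After 24 h compound incubation, transfected HepG2 cells yield total RNA; reporter cDNA is PCR-amplified, end-labelled with 6-FAM, HpaI-digested and analysed on a genetic analyser. Endogenous factor activity, DMSO-referenced bidirectional fit.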

A short description of experiment [12]: ATG_Oct_MLP_CIS: Attagene CIS-FACTORIAL HepG2 Assay for human Octamer-Binding Transcription Factor (Oct) (AID 2282993). The settings on record: HepG2 Attagene cis-factorial Oct reporter, mRNA; actives raise or lower the signal. In a few lines:
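Read-out: reporter mRNA via RT-PCR plus capillary electrophoresis of 6-FAM-labelled fragments. Transiently transfected HepG2, 24 h exposure, endogenous TF activity on cis elements. Gain or loss of signal fitted relative to DMSO.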

Experiment [13] deals with Cellular tumor antigen p53 (Homo sapiens) (UniProt P04637). In words: ATG_p53_CIS: Attagene CIS-FACTORIAL HepG2 Assay for human p53 Transcription Factor (AID 2282994). The settings on record: HepG2 p53 cis-element reporter, Attagene mRNA; actives raise or lower the signal. In a few lines: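 In HepG2 cells, reporter transcription units under cis-regulatory promoters were transiently introduced. Following 24 h treatment, RNA was processed to labelled, digested cDNA fragments read by capillary electrophoresis; fitting was bidirectional versus DMSO.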
Cellular tumor antigen p53 (Homo sapiens), sequence (P04637 whole entry, looked up, the tested form may be a part): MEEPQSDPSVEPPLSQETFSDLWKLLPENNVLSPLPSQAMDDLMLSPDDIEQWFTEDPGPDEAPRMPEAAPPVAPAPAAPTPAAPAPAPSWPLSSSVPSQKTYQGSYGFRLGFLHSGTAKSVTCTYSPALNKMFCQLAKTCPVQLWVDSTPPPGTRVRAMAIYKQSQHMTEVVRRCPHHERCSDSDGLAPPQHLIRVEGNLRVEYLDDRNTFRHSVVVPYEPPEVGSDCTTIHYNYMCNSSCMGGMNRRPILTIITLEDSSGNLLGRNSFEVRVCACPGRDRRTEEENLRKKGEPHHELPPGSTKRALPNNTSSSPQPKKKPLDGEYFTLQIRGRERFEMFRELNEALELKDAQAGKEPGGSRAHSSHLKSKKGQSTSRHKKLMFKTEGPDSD

A short description of experiment [14]: BSK_3C_TissueFactor: BioMAP Diversity Plus: 3C Assay for Tissue Factor Biomarker Activity (AID 2282997). The settings on record: BioMAP 3C HUVEC, tissue factor biomarker readout; actives raise or lower the signal. In a few lines: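 Tissue Factor measured by ELISA, 24 h after treatment of primary HUVEC in the BioMAP 3C setting.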
The nature of experiment [15]: BSK_3C_uPAR: BioMAP Diversity Plus: 3C Assay for Urokinase-type plasminogen activator receptor (uPAR) Biomarker Activity (AID 2282998). The note with it: BioMAP 3C HUVEC, uPAR biomarker ELISA; actives raise or lower the signal. In a few lines:
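HUVEC primary cells; 24 h post-dose; uPAR by ELISA; gain or loss of signal fitted bidirectionally vs DMSO baseline.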
(In an ELISA, binding on a coated surface is turned into a signal by an enzyme label.)

The nature of experiment [16]: BSK_3C_VCAM1: BioMAP Diversity Plus: 3C Assay for Vascular cell adhesion molecule 1 (VCAM1) Biomarker Activity (AID 2282999). The note with it: BioMAP 3C HUVEC, VCAM1 ELISA, cytokine-stimulated; actives raise or lower the signal. In a few lines:
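HUVEC primary cells, 24 h compound exposure; VCAM-1 by ELISA; gain/loss of signal fitted bidirectionally vs DMSO baseline.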

Experiment [17] addresses Glucocorticoid receptor (Homo sapiens) (UniProt P04150). In words: ATG_GR_TRANS: Attagene TRANS-FACTORIAL HepG2 Assay for human Glucocorticoid Receptor (GR) (AID 2282978; active = hit-call score of the fitted dose curve at least 0.9, where 1 is the maximum;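 note: activators score as hits since higher reporter transcript over DMSO is fitted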). The note with it: HepG2 Attagene TRANS GR reporter, mRNA transcription. In a few lines: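 HepG2 transient transfection, multiple reporter units, GAL4-UAS under NR-GAL4 chimera control. 24 h treatment. Reporter mRNA by RT-PCR/CE fluorescence, DMSO as negative control.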

The target in experiment [18] is Bile acid receptor (Homo sapiens) (UniProt Q96RI1). In words: ATG_FXR_TRANS: Attagene TRANS-FACTORIAL HepG2 Assay for Farnesoid X Receptor (FXR) (AID 2282979; active = hit-call score of the fitted dose curve at least 0.9, where 1 is the maximum;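 note: hits raise reporter mRNA above DMSO so AC50 marks FXR activation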). The note with it: HepG2 Attagene TRANS FXR-GAL4 reporter transcription. In a few lines: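 HepG2 cells were transiently transfected with GAL4-UAS reporters driven by chimeric NR-Gal4 proteins and dosed for 24 h. Reporter mRNA was quantified by RT-PCR, fluorescent labelling, HpaI digestion and capillary electrophoresis, with gain of signal scored versus DMSO.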

Experiment [19] is described as follows: ATG_NFI_CIS: Attagene CIS-FACTORIAL HepG2 Assay for human Nuclear Factor I (NFI) (AID 2282989). The settings on record: HepG2 cis-regulatory reporter, NFI response element transcription; actives raise or lower the signal. In a few lines: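 Read-out: reporter mRNA via RT-PCR plus capillary electrophoresis with fluorescence detection. Transiently transfected HepG2 (endogenous TF activity on cis promoters), 24 h compound exposure; gain or loss of signal fitted against DMSO.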

Experiment [20] can be described thus: ATG_NRF2_ARE_CIS: Attagene CIS-FACTORIAL HepG2 Assay for human Nuclear Factor Erythroid 2 Related Factor 2 (NFR2) response to Antioxidant Response Elements (ARE) (AID 2282992). The note with it: HepG2 Attagene ARE/NRF2 reporter, transcription factor activity; actives raise or lower the signal. In a few lines: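 Using transiently transfected HepG2 cells exposed for 24 h, reporter mRNA levels were determined by RT-PCR with fluorescent primer extension and capillary electrophoresis, analysed for gain or loss of signal against DMSO.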

Transcriptional activator Myb (Homo sapiens), sequence (P10242 whole entry, looked up): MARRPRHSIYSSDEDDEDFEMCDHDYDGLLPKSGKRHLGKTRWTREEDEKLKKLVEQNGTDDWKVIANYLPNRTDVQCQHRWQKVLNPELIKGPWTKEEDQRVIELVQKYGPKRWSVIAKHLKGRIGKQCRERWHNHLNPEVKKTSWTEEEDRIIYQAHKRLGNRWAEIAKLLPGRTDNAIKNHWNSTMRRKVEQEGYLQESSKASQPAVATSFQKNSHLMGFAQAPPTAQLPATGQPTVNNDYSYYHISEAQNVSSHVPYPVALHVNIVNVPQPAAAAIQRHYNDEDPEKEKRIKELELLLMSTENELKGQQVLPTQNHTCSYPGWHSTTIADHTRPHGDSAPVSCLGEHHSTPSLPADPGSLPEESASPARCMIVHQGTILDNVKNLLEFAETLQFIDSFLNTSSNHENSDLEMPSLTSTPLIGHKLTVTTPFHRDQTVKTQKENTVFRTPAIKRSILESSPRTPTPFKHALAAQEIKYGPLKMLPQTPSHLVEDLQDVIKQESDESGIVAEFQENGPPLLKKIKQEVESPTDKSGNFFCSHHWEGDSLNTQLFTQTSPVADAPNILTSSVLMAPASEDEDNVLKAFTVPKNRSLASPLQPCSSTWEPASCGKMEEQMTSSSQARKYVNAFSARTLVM
Estrogen-related receptor gamma (Homo sapiens), sequence (P62508 whole entry, looked up, the tested form may be a part): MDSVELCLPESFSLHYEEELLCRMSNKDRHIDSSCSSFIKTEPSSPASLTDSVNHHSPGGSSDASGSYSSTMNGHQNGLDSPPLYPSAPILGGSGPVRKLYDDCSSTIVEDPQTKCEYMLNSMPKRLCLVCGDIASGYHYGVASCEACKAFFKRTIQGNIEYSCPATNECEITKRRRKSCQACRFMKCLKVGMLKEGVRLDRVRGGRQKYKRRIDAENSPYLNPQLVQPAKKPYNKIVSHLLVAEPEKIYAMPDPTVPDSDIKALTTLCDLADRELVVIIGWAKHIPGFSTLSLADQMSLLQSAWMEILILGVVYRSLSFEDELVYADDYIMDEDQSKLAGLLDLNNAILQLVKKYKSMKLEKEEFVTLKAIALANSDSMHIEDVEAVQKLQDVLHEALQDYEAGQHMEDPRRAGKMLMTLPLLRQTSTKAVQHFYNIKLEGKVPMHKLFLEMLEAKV
Myc proto-oncogene protein (Homo sapiens), sequence (P01106 whole entry, looked up): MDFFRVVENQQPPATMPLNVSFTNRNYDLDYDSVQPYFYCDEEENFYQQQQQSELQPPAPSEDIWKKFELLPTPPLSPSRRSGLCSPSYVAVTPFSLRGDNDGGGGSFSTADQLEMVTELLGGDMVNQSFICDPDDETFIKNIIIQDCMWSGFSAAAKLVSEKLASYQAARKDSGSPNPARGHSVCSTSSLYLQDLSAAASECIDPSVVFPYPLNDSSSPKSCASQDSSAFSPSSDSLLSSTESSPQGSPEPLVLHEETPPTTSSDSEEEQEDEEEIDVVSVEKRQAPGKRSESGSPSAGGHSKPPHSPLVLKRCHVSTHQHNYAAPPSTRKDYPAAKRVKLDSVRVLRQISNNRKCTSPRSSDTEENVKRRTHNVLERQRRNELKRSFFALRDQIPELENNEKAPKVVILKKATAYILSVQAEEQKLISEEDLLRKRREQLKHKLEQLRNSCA
Nuclear receptor subfamily 4 group A member 2 (Homo sapiens), sequence (P43354 whole entry, looked up): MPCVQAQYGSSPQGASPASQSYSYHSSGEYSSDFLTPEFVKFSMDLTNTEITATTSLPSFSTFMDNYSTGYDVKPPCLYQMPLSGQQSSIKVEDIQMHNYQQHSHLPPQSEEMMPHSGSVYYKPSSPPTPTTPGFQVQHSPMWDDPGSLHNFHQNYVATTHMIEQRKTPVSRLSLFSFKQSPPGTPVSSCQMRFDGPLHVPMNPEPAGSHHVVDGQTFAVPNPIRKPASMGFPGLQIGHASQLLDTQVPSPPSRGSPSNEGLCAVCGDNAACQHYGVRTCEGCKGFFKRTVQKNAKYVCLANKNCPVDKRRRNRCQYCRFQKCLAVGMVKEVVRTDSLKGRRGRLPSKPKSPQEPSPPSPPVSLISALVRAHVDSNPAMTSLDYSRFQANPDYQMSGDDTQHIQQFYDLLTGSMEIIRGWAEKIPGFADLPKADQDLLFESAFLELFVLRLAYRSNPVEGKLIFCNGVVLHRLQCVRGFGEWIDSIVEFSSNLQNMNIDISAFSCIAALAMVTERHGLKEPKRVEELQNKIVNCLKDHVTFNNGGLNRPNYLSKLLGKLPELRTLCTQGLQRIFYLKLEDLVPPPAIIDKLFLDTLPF
Oxysterols receptor LXR-beta (Homo sapiens), sequence (P55055 whole entry, looked up, the tested form may be a part): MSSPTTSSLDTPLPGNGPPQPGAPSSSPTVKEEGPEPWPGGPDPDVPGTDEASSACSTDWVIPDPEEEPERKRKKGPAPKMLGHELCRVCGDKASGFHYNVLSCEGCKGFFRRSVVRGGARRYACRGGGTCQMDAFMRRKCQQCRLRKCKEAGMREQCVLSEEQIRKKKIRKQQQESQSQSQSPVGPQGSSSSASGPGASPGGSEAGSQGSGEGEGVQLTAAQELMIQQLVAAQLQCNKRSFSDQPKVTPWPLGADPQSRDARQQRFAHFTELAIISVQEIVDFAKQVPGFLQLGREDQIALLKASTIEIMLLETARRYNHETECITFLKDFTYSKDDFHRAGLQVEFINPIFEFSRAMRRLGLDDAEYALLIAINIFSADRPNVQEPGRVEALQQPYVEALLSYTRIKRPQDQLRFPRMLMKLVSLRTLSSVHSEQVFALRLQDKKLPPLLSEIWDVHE
Glucocorticoid receptor (Homo sapiens), sequence (P04150 whole entry, looked up, the tested form may be a part): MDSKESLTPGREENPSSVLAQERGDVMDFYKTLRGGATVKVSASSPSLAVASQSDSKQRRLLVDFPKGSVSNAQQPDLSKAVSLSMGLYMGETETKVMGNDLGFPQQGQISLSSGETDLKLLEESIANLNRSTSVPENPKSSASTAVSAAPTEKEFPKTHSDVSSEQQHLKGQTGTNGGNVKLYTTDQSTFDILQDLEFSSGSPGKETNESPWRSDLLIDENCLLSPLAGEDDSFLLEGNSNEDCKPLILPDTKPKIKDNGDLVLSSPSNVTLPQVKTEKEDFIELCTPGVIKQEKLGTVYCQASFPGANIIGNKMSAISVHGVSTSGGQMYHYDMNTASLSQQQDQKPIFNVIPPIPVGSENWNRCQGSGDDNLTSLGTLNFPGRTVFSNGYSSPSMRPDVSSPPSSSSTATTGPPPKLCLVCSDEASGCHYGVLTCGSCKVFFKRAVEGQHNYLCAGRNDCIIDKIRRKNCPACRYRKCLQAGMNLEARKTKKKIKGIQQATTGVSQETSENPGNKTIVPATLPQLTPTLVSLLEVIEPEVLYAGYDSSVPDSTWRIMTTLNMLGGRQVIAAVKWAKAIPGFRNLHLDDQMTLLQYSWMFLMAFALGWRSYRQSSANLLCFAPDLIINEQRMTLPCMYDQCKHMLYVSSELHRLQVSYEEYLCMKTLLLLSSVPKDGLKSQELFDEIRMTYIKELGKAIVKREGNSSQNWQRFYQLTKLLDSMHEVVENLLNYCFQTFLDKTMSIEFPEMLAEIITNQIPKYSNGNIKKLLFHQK

On to `CC1=NNC(=O)N(/N=C/c2cccnc2)C1`, for which the molecule was called inactive in experiment [1], in experiment [2], in experiment [3], in [4], in experiment [5] and in [6]. The call in experiment [7], in [8], in experiment [9], in experiment [10], in [11] and in experiment [12] was inactive. The molecule was called inactive in experiment [13], in [14], in experiment [15] and in [16].
What is called AC50 is the concentration at which the activity in the assay is half-maximal. Take `COP(=O)(OC)OC(Br)C(Cl)(Cl)Br` (centres undefined): the molecule was classed as inactive in experiment [17], in experiment [18], in experiment [3], in [4], in experiment [8] and in experiment [9]. Also, the result in experiment [19], in [10] and in experiment [12] was inactive. Moreover, the AC50 in [14] was 16.3 µM (active); in experiment [15], 31.7 µM (active); in experiment [16] it was 29.7 µM (active).
In the case of `CCCCN(CC)c1c([N+](=O)[O-])cc(C(F)(F)F)cc1[N+](=O)[O-]`, the call in experiment [1], in experiment [17], in [2], in experiment [5], in experiment [6] and in experiment [7] was inactive. Besides, the molecule was classed as inactive in experiment [8], in experiment [9], in experiment [11], in experiment [13], in experiment [14] and in experiment [15]. For the same molecule, the outcome in experiment [16] was inactive. In addition, the half-maximal activity concentration (AC50) was 6.46 µM (active) in experiment [20] and 12.7 µM (active) in experiment [12].
On to `CCc1cccc(C)c1N(C(=O)CCl)C(C)COC` (centres undefined), for which the molecule was called inactive in experiment [1], in experiment [5], in experiment [6], in experiment [8], in experiment [9] and in experiment [11]. In addition, the outcome in [13], in experiment [14], in experiment [15] and in experiment [16] was inactive. Also, in [12], the AC50 is 14.2 µM (active).
